Screening results (PubChem BioAssay)
SARS PLpro yeast-1 = SARS-CoV PLP inhibition in yeast. S. cerevisiae expressing SARS-CoV PLpro, growth rescue. actives 0.19% (n = 330,000). Potency, µM (highest dose often 32.9 µM), inactives show top-dose activity, positive = growth rescue, hits mostly activators. AID 485353; calls by dose curve; further: potency means the concentration at half of the fitted maximal effect; 0% is about no effect; nearly all actives have a fitted effect of over 55% in size
Sm TGR inh = S. mansoni TGR enzyme inhibition | Q962Y6 | purified TGR, DTNB reduction, TNB absorbance 405 nm | Potency, µM (doses to about 114 µM), for the others: top-dose activity change, negative = inhibition, most hits filed as inhibitors | actives 3% (n = 360,000); active means well fitted inhibition curve with a large enough effect; inconclusive means small, poorly fitted or top-dose-only effect; inactive means no such curve, though single readings can be large or run the other way; further: potency means the concentration at half of the fitted maximal effect; on the % scale 0 is the no-effect control and ±100 the full control effect; nearly all actives have a fitted effect of over 60% in size
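TGR 20 nM + NADPH 100 uM (dispensed conc.), cpd preinc 15 min RT; start with NADPH (500 uM addition) then DTNB (15 mM addition). Kinetic TNB absorbance, 405 nm filter. Four-parameter Hill fit across titration.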
SARS PLpro yeast-2 = Validates SARS-CoV PLpro inhibitor hits in yeast | calls only | actives 19% (n = 1,000) | shares compounds with SARS PLpro yeast-1 | yeast expressing SARS-CoV PLpro, growth phenotype rescue | AID 652038; call rule not given here
Active calls of the source: *; i = inactive; ? = inconclusive; / = no result given; + = active, no number. Sampled rows, rich in hits. Any-hit rate of the full collection: about 3%.

SMILES | SARS PLpro yeast-1 | Sm TGR inh | SARS PLpro yeast-2
Cc1cccc(-c2nc3c4ccccc4nc(N4CCN(c5cc(C)ccc5C)CC4)n3n2)c1 | / | 7% | /
COc1cccc(-n2c(C)nc3c(cnn3-c3ccc(C)c(C)c3)c2=O)c1 | / | 8% | /
COCCCNC(=O)c1ccc2c3c(onc13)-c1ccccc1C2=O | -8% | 0% | /
CCn1nc(C)c(/C=C/C(=O)Nc2ccc(C)cc2C)c1C | ? | -25% | i
CCNC(=S)NNC(=O)c1ccccn1 | ? | -12% | i
OC1(c2cccc(C(F)(F)F)c2)CCN(Cc2nnnn2CCc2ccccc2)CC1 | ? | 7% | i
CN(CCOC(=O)c1ccco1)Cc1ccccc1 | 7% | 0% | /
Cc1ccc(C2CCN(C(=O)Nc3ccc(C)c(C)c3)C2)cc1 (centres undefined) | / | 8% | /
N#CC1C(=O)NC(N2CCN(c3ccccc3)CC2)=NC12CCCCC2 (centres undefined) | 16µM* | -2% | i
Cc1cccc2sc(N(Cc3cccnc3)C(=O)COc3ccccc3)nc12 | / | 4% | /
CCOC(=O)C1CCN(C(=O)COc2cccc(C)c2)CC1 | 3.5µM* | -16% | i
Cc1ccc2cccc(NC(=O)C(C)(C)Oc3ccc(Br)cc3)c2n1 | / | 13% | /
Cc1nc2ccn(Cc3cccnc3)c(=O)c2cc1C(=O)Nc1ccc(F)cc1F | / | -1% | /
O=c1c2ccccc2nnn1CSc1nnc(COc2ccc(Cl)cc2)n1Cc1ccco1 | 1% | -15% | /
N#CC1=C(N)Oc2c(ccc3cccnc23)C1c1cccnc1 (centres undefined) | ? | 20µM* | i
COc1ccc2c(c1)c1c(c(=O)n(Cc3ccccc3)c(=O)n1CC(=O)Nc1ccccc1F)n2C | / | -2% | /
CC(C)CC(=O)NC(=S)N1CCN(c2ccc([N+](=O)[O-])cc2Cl)CC1 | ? | -17% | i
CC(=O)NCCNC(=O)c1ccc2c(=O)n(CCc3ccccc3)c(=O)[nH]c2c1 | / | -1% | /
Cc1ccc(NC(=O)CNC(=O)c2cccs2)nc1 | 2% | -1% | /
COc1ccc(CNC(=O)CCc2c(C)nc3nc(CNC(=O)OC(C)(C)C)nn3c2C)cc1 | / | -1% | /
Cc1ccc(-c2nn3c(-c4ccccc4)nnc3c3ccccc23)cc1 | / | -4% | /
CCNC(=S)NN(c1ccccc1)c1ccccc1 | 14µM* | -8% | +
CCOc1cc(CNC(=O)c2cc(-c3ccccc3)n[nH]2)cc(OCC)c1OCC | / | -1% | /
CCSc1nnc(N(CCC(=O)O)CCC(=O)O)s1 | ? | -1% | i
O=C1COc2ccc(-c3cc(-c4ccc(Cl)cc4)c4c(n3)-c3ccccc3OC4)cc2N1 | / | -4% | /
SMILES | SARS PLpro yeast-1 | Sm TGR inh | SARS PLpro yeast-2
CCN1C(=O)[C@H]2[C@H]3CN=C(SCC(=O)c4ccccc4)N3[C@@](C)(C(=O)OC)[C@H]2C1=O | / | / | i
CCc1nccn1CCC(=O)N1CCCC(Nc2ccc(C(C)C)cc2)C1 (centres undefined) | / | 8% | i
CCOc1ccccc1C(=O)N1CCN(CCc2ccccn2)CC1 | / | -5% | /
CCOc1ccccc1NC(=O)COC(=O)c1cn(CC)c2nc(C)ccc2c1=O | / | 0% | /
CC(C)C(=O)NC(c1ccccc1)c1cc([N+](=O)[O-])c2cccnc2c1O (centres undefined) | ? | -11% | i
Cc1ccnc2nc(C(=O)OCC(=O)Nc3ccc4c(c3)OCCO4)nn12 | ? | / | i
CCOC(=O)c1cccc(NC(=O)CN2C(=O)c3ccccc3Sc3ncccc32)c1 | / | 5% | /
COc1ccc(-c2ccc3c(N)c(C(=O)Nc4ccc(C)cc4C)sc3n2)cc1OC | / | 0% | /
CC(Sc1n[nH]c(-c2ccccc2F)n1)C(=O)Nc1ccc(S(N)(=O)=O)cc1 (centres undefined) | ? | 0% | i
COc1ccc(OC)c(-c2csc(N(Cc3ccco3)C(=O)c3ccco3)n2)c1 | 1% | -12% | /
Cc1cc(SCC(=O)N/N=C/c2ccccc2C(=O)O)c(C)cc1Br | -1% | 6% | /
CCOC(=O)c1ccc(NC(=O)Nc2ccc3snnc3c2)cc1 | / | -7% | /
COc1cc(/C=N/Nc2cccc(C)c2)ccc1OC(=O)c1cccs1 | -17% | -29% | /
COc1cc(OC)cc(C(=O)N[C@H](C(=O)OCC(=O)Nc2cccc(F)c2)C(C)C)c1 | 3.5µM* | 10% | i
CC(NC(=O)Cn1c(-c2cccs2)cc2cc(F)ccc21)c1ccccc1 (centres undefined) | / | 0% | /
O=c1c2ccccc2n(Cc2cccc(Cl)c2)c(=O)n1CCc1ccccc1 | / | 1% | /
COc1cc2c(cc1OC)C(COc1ccc3c(C)cc(=O)oc3c1)N(C(=O)c1cccc(OC)c1OC)CC2 (centres undefined) | / | 7% | /
CCC1CCC2(CC1)NNC(=S)NN2 | 8.9µM* | -10% | i
COc1cccc(CN2CCCN(CC(=O)Nc3ccc4c(c3)OCCO4)S2(=O)=O)c1 | / | 5% | /
CC(C)NC(=O)c1ccc(CSc2nc3ccncc3n2Cc2cccc(F)c2)cc1 | / | 5% | /
